Compound activity as filed in PubChem BioAssay.
DT40 TDP1 CPT: growth inhibition of DT40 Tdp1-/-;hTDP1 cells with camptothecin (screen for TDP1 inhibitors) | chicken DT40 Tdp1-/-;hTDP1 cells + 20 nM CPT, ATP luminescence, 48 h | Potency, µM (titrated, usually from 46.2 µM), for inactives: at the highest dose activity change, negative = growth inhibition, most hits filed as inhibitors | 420,000 tested, 12% active | AID 686979; note: potency is the fitted concentration of half-maximal effect; % is set by controls: 0 for no effect and ±100 for the full control effect; nearly all actives have a fitted effect of over 55% in size
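Chicken DT40 Tdp1-/- cells stably complemented with human TDP1 were seeded at 400 cells/well in medium containing 20 nM camptothecin, exposed to pin-transferred compounds, and grown at 37 °C for at least 48 hr. Viability was read as ATP luminescence.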
IL-1B inflam inh: inflammasome signaling inhibition, IL-1 beta readout; THP-1 LPS/ATP IL-1B secretion, AlphaLISA, 16 h; hits give low values; activity change, % at 57.5 µM; 360,000 tested, 4.7% active; in the data active = activity change below about -50%; inconclusive = mostly about -30% to -49%; note: % is set by controls: 0 for no effect and ±100 for the full control effect
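Secreted IL-1B measured by AlphaLISA bead assay after 16 h compound exposure of THP-1 cells; compounds (final up to 57.5 uM) added 1 h before LPS (250 ng/mL) and ATP (1.25 mM) stimulation; lower signal means less secretion.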
TGFb inhibitor: blocks TGF-b signaling | HepG2 CAGA-GFP TGF-b/SMAD3 reporter, GFP fluorescence, 18 h; TGF-beta stimulated, 500 pg/mL final | Potency, µM (highest dose often 46.1 µM), without a hit: at the highest dose activity, negative = inhibition, usual class: inhibitors | 410,000 tested, 1.2% active; note: potency is the fitted concentration of half-maximal effect; % is set by controls: 0 for no effect and ±100 for the full control effect; nearly all actives have a fitted effect of over 65% in size
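TGF-beta reporter screen: HEPG2 CAGA-GFP, 1% FBS, 500 pg/mL TGF-beta final, 18 h; per-cell GFP summed per well; curves fitted and categorized by class.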
DT40 TDP1 no CPT: qHTS for Inhibitors of human tyrosyl-DNA phosphodiesterase 1 (TDP1): qHTS in cells in absence of CPT. DT40 Tdp1-/- hTDP1 cells, no CPT, ATP luminescence, 48 h. Potency, µM (top dose mostly 46.2 µM), without a hit: at the highest dose activity change, negative = growth inhibition, usual class: inhibitors. 420,000 tested, 15% active; note: potency is the fitted concentration of half-maximal effect; % is set by controls: 0 for no effect and ±100 for the full control effect; nearly all actives have a fitted effect of over 55% in size
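Chicken DT40 Tdp1-/- cells complemented with human TDP1, screened without camptothecin (DMSO vehicle only), 400 cells/well. Compounds pin-transferred, cells incubated at 37 °C for at least 48 hr. Growth read as ATP-dependent luminescence (CellTiter-Glo, 30 min at RT).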
HepG2 viability: kills HepG2 cells in TGF-b inhibitor counter-screen. HepG2 CAGA-GFP viability, ATP luminescence, 18 h. Potency, µM (series often up to 46.1 µM), for inactives: at the top dose activity change, negative = cytotoxicity, hits mostly cytotoxic. 410,000 tested, 0.76% active. AID 588856; note: potency is the fitted concentration of half-maximal effect
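CellTiter-Glo luminescence gave cytotoxicity after 18 hours at 37 degrees C. The cells were HepG2 CAGA-GFP in 1% FBS DMEM, stimulated with 500 pg/mL TGF-beta after compound addition. %Activity was normalised to no-cell wells (complete cell-killing) and DMSO (no toxicity), and curves were fitted and classified.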
TDP1 block: inhibitors of human tyrosyl-DNA phosphodiesterase TDP1; Potency, µM (top dose mostly 130 µM), inactives show at the top dose activity change, negative = inhibition, hits mostly inhibitors; Q9NUW8; AID 485290; recombinant TDP1, AlphaScreen DNA substrate cleavage; 350,000 tested, 0.28% active; note: potency is the fitted concentration of half-maximal effect; % is set by controls: 0 for no effect and ±100 for the full control effect; nearly all actives have a fitted effect of over 40% in size
Target sequence (Q9NUW8 whole entry, looked up): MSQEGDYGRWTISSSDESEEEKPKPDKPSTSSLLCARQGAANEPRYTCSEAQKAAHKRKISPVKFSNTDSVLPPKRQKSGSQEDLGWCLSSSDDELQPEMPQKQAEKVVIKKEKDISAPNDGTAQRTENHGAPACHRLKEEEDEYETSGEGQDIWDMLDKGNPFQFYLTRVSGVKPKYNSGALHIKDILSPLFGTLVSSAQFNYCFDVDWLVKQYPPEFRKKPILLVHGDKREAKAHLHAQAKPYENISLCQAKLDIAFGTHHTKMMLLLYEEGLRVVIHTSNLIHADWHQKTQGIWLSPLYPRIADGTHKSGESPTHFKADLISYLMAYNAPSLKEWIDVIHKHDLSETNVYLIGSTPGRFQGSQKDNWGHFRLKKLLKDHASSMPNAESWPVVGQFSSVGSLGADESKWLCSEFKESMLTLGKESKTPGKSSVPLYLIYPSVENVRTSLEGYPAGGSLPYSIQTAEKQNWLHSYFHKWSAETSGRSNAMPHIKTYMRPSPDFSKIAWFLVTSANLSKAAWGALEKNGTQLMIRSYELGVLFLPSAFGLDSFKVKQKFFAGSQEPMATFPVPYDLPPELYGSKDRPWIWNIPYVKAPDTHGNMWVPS
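Here, a 5' biotin and 3' phosphotyrosine-FITC DNA oligonucleotide reports Tdp1 activity: intact substrate bridges AlphaScreen beads, while cleavage leaves a 3' phosphate and drops signal. All incubations at room temperature.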
An asterisk follows results filed as active; u = inconclusive; x = no result given; [ ] = another dose, or the depositor's remark. Most compounds without a hit are left out; they make up all but 19% or so of the library. Unless noted, calls come from the whole dose curve; as a rule, active = well fitted curve in the direction sought with a large enough effect; inconclusive = small, poorly fitted or top-dose-only effect, or another doubt; inactive = no such curve, though single readings can be large; an effect the other way counts as inactive or inconclusive.

SMILES	DT40 TDP1 CPT	IL-1B inflam inh	TGFb inhibitor	DT40 TDP1 no CPT	HepG2 viability	TDP1 block
C/C(=N\NC(=O)c1ccc(O)cc1)c1ccc(N2CCOCC2)cc1	0.6%	7.9	13.0%	-1.4%	8.3%	x
Cc1cc(C)cc(Oc2ccc(NC(=O)C3CC=CCC3C(=O)O)cc2)c1 (stereo not given)	-4.3%	10.9	-3.8%	3.66µM*	-17.7%	2.7%
O=[N+]([O-])c1cccc2c1ccc1ncccc12	-2.3%	-8.4	3.1%	-17.9%	-2.3%	x
COC(=O)c1cccc2c1-c1ccccc1/C2=N\NC(N)=O	u	u	-19.6%	14.6µM*	-31.2%	x
O=C(CC(=O)c1ccccc1O)c1ccc(F)cc1	10.3µM*	37.4	-35.0%	11.6µM*	-27.6%	3.6%
CC(C)N1CC(O)=C(c2nc3ccccc3c(=O)[nH]2)C1=N	-10.6%	u	-18.0%	u	-3.2%	0.0%
COc1ccc(C(=O)NNC(=O)c2cccc(S(=O)(=O)N3CCOCC3)c2)cc1	-14.0%	21.8	8.4%	-10.8%	7.6%	1.6%
Cc1ccc(S(=O)(=O)c2nnn(CC(=O)Nc3ccccc3C)c2N)cc1	15.2%	x	u	-7.1%	0.4%	-9.2%
Cc1onc(-c2ccccc2Cl)c1C(=O)Nc1ccccc1C(=O)NC(C)C	3.26µM*	u	10.7%	2.31µM*	-23.9%	0.0%
CC(C)[C@H]1c2ccc(F)cc2CC[C@@]1(CCN(C)CCCc1nc2ccccc2[nH]1)OC(=O)C1CC1	5.01µM*	x	11.2µM*	4.47µM*	-108.7%	12.2%
CC[C@]12c3[nH]c4ccccc4c3CCN1C(=O)C(CC(=O)NC(C)(C)C)C[C@@H]2C(=O)N1CCN(C(=O)C2CC2)CC1 (stereo not given in full)	-6.2%	24.4	-2.1%	-11.7%	-1.0%	1.3%
O=C(Nc1cc(F)ccc1F)c1cnn2c1NC(=C1CC1)C=C2C(F)F	u	x	8.5%	u	-2.3%	x
CC1(C(=O)NS(=O)(=O)c2cccc(F)c2)CCN1C(=O)c1ccccc1CCc1ccccc1 (stereo not given)	u	0.0	9.4%	-28.4%	-0.9%	x
COc1cccc(C(=O)NCCS(=O)(=O)N(C)Cc2ccccc2)c1	-13.2%	14.4	3.0%	u	-28.2%	-8.2%[0.505 µM]
CC(C)(C)N1CSC(=S)N(Cc2ccccc2)C1	5.17µM*	6.0	0.0%	4.61µM*	4.2%	1.3%
C=C(C(=O)OC)C(NC(=O)OC)c1ccccc1 (stereo not given)	x	x	x	x	x	1.9%
COc1ccc(N(CC(=O)N/N=C(\C)c2ccccc2)S(=O)(=O)c2ccccc2)cc1	-15.1%	6.6	-3.2%	4.5%	-6.7%	x
Cn1cc(/C=C(\C#N)C(=O)Nc2cccc([N+](=O)[O-])c2)c2ccccc21	13µM*	-26.4	12.3%	8.2µM*	-0.4%	3.7%
O=C(OCc1ccc([N+](=O)[O-])cc1)C1CC(=O)N(c2ccccc2)C1 (stereo not given)	-7.7%	10.2	21.2%	-8.0%	-15.9%	7.0%
CS(=O)(=O)N1CCc2cc(S(=O)(=O)Nc3ccc4c(c3)OCCO4)ccc21	11.6µM*	-21.6	u	8.2µM*	-25.7%	-3.1%
COc1ccc(CCNC(=O)c2cccc([N+](=O)[O-])c2)cc1OC	u	x	-2.6%	u	2.0%	x
CCc1nc2ccccc2n1CCCCOc1ccccc1C	u	x	u	25.9µM*	-49.9%	-2.5%
CC(C)NC(=O)C1(C)CN(S(C)(=O)=O)CC(=O)N1CCCn1ccnc1 (stereo not given)	3.5%	2.1	x	6.3%	x	x
Cc1ccc(-n2ncc3c(NNC(=O)c4ccco4)ncnc32)c(C)c1	0.4%	1.0	-26.1%	-10.8%	-9.9%	3.7%
